Assay outcomes: PubChem, National Center for Advancing Translational Sciences (NCATS)
Pol kappa inh: inhibitors of human DNA polymerase kappa. purified Pol kappa, fluorescent DNA synthesis assay, 10 min. Potency, µM (titrated, usually from 107 µM), for inactives: at the highest dose activity, negative = inhibition, usual class: inhibitors. hit rate 0.53% among 400,000. AID 588579; note: % is set by controls: 0 for no effect and ±100 for the full control effect
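50 nM final substrate added after 15 min RT preincubation of 10 nM Pol kappa with compound; fluorescence read at 0 and 10 min.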
POLH inh: blocks human DNA polymerase eta activity; recombinant Pol eta, fluorescent DNA replication assay; Potency, µM (top dose mostly 114 µM), for the others: at the top dose activity change, negative = inhibition, usual class: inhibitors; AID 588591; Q9Y253; hit rate 1.2% among 390,000; note: % is set by controls: 0 for no effect and ±100 for the full control effect
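Pol eta (10 nM) was preincubated with compounds for 15 min at room temperature, after which fluorescent replication substrate (50 nM final) was added to start the reaction. Fluorescence was read kinetically at 0 and 10 min.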
Pol iota inh: blocks human DNA polymerase iota activity; Q9UNA4; Pol iota fluorescent replication assay, 10 min; Potency, µM (top dose mostly 115 µM), without a hit: at the top dose activity, negative = inhibition, usual class: inhibitors; hit rate 1% among 390,000
Target sequence (Q9UNA4 whole entry, looked up): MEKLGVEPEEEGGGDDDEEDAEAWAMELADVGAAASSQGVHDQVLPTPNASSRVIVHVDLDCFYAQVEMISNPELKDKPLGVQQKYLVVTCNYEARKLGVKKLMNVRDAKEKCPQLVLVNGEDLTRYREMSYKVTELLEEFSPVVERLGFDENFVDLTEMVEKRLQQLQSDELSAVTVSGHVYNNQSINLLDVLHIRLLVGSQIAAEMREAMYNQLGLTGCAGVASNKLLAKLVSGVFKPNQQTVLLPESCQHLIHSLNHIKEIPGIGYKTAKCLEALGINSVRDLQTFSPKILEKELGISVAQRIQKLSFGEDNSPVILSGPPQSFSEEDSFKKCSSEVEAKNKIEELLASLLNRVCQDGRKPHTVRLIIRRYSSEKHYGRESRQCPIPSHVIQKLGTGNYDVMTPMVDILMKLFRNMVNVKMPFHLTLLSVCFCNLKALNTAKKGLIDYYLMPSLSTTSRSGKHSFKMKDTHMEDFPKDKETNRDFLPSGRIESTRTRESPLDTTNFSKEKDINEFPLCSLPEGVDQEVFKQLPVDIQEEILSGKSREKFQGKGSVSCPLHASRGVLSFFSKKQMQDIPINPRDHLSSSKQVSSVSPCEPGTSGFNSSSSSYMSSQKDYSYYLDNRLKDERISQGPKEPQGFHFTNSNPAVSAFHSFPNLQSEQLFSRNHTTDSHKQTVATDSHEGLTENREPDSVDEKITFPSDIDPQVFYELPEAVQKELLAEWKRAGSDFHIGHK
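Fluorescent replication assay read twice, at 0 min and 10 min after adding 50 nM (final) substrate. Enzyme (10 nM) and compounds were first incubated 15 min at room temperature; enzyme-free buffer wells were negative controls.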
WRN inhibitor: WRN helicase (human) inhibition; Q14191; Potency, µM (doses to about 114 µM), inactives show at the highest dose activity change, negative = inhibition, usual class: inhibitors; hit rate 0.46% among 360,000; WRN helicase unwinding, fluorescent forked duplex, kinetic; note: % is set by controls: 0 for no effect and ±100 for the full control effect; nearly all actives have a fitted effect of over 55% in size
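Kinetic fluorescence helicase assay: unwinding of a quenched forked DNA duplex (100 nM final) with 2 mM ATP final raises red fluorescence (525/598 nm). Compounds sat 15 min at room temperature with 20 nM WRN beforehand.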
L3MBTL1 block: inhibitors of human L3MBTL1 | hit rate 0.66% among 230,000 | Potency, µM (highest dose often 57.1 µM), for inactives: at the top dose activity, negative = inhibition, usual class: inhibitors | Q9Y468 | AlphaScreen L3MBTL1–H3K9me1 peptide binding | AID 485360; note: % is set by controls: 0 for no effect and ±100 for the full control effect; nearly all actives have a fitted effect of over 60% in size
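Displacement of a biotinylated histone H3(1-15) peptide monomethylated at Lys9 (75 nM) from L3MBTL1 (50 nM) was measured by AlphaScreen after a 30 min room-temperature compound incubation; cefsulodin titration served as intraplate control.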
POLB inh: blocks human DNA polymerase beta activity; Pol beta primer extension/strand displacement, fluorescence kinetic; Potency, µM (doses to about 114 µM), without a hit: at the highest dose activity change, negative = inhibition, hits mostly inhibitors; hit rate 1.3% among 340,000; AID 485314; note: % is set by controls: 0 for no effect and ±100 for the full control effect
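Pol beta (10 nM) was preincubated with compound for 15 min at room temperature. The reaction was then started with 50 nM substrate and read immediately and after a further 10 min at room temperature.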
An asterisk follows results filed as active; ? = inconclusive; nt = no result given; ! = repeats disagree; [ ] = dose if it differs, or a comment. Rows were chosen to be rich in hits. Some 2.5% of all compounds tested hit in one or more screens of this group. Calls come from the whole dose curve; as a rule, active = well fitted curve in the direction sought with a large enough effect; inconclusive = small, poorly fitted or top-dose-only effect, or another doubt; inactive = no such curve, though single readings can be large; an effect the other way counts as inactive or inconclusive. Potency is the fitted concentration of half-maximal effect.

SMILES | Pol kappa inh | POLH inh | Pol iota inh | WRN inhibitor | L3MBTL1 block | POLB inh
COc1cc(C(=O)Nc2cc(-c3ccccc3)[nH]n2)cc(OC)c1OC | -2% | -15% | -2% | 4% | -5% | -14%
CN(C)c1ccc(-c2nc(-c3ccncc3)no2)cc1[N+](=O)[O-] | -10% | 3% | -24% | nt | nt | -14%
O=C(NCCCNc1ccc(C(F)(F)F)cc1[N+](=O)[O-])c1ccc(F)cc1 | -18% | -13% | 4% | -21% | -3% | -1%
CCN1C(=O)CC(C(=O)NC)SC1=Nc1cc(Cl)c(O)c(Cl)c1 (stereo not drawn) | -9% | 1% | 89µM* | 9% | 0% | -11%
CC[n+]1ccccc1/C=C1\Sc2ccc(C)cc2N1C | 3%[60.1 µM] | -9% | ? | -18% | nt | 71µM*
CC1(C)CC(=O)C(C(C2=C(O)CC(C)(C)CC2=O)c2ccc([N+](=O)[O-])cc2)C(=O)C1 (stereo not drawn) | -6% | -9% | 1% | -29%[57.1 µM] | -7% | 8%[57.1 µM]
Cc1ccc(NC(=O)CSCC(=O)Nc2ncc3c(n2)CC(c2ccco2)CC3=O)cc1 (stereo not drawn) | ? | ? | 28µM* | -35% | ? | ?
CCCCNc1ncnc2oc(-c3ccco3)c(-c3ccco3)c12 | ? | nt | 71µM* | nt | nt | nt
Cc1c(C)c2ccc(OCC(=O)Nc3ccc(S(N)(=O)=O)cc3)c(C)c2oc1=O | ? | ? | ? | -14%[57.1 µM] | nt | 32µM*
Cc1ccc2nc(SCC(=O)N3CCCc4ccccc43)nc(=O)n2c1 | 1% | 5% | 23% | 2% | nt | nt
Fc1ccc(C2=CC(c3ccco3)n3nnnc3N2)cc1 (stereo not drawn) | 1% | -19% | 31% | -3% | 2% | -21%
CC(C)Oc1ccccc1/C=N/Nc1ccccc1[N+](=O)[O-] | -26% | -14% | -2% | -7% | 11µM* | -3%
CCc1ccc(-n2c(=O)c3cccnc3n2CC(=O)NCc2ccc(C)cc2)cc1 | -9% | -21% | -4% | nt | nt | 7%
Cc1cc(C)n2nc(C(=O)OCC(=O)NC3CCCCC3)nc2n1 | 1% | -22% | 30% | -8% | 4% | nt
Cc1cc(C)cc(NC(=O)CCCn2c(=O)c3cccn3c3ccccc32)c1 | -6% | -21% | 34% | nt | nt | -20%
O=C(CCCN1C(=O)S/C(=C/C=C/c2ccccc2)C1=O)Nc1ccc(C(=O)O)cc1 | -13% | 89µM* | ? | -3%[11.6 µM] | nt | 79%
Nc1nc(-c2ccccn2)nc(N)c1Cc1ccccc1F | 0% | -12% | 29% | 5% | 4µM* | 26%
COc1ccc2c3c(cccc13)N(C)N=C2C | -27% | ? | 3.2µM* | ? | 1% | 1%
O=C(c1cccc(C(=O)N2CCN(c3ncccn3)CC2)c1)N1CCN(c2ncccn2)CC1 | 3% | -14% | 18% | 2% | 3% | -11%
CCOc1cccc(-c2c(C(=O)N/N=C/c3cccs3)nnn2-c2nonc2N)c1 | ? | 13% | 79µM* | -21% | nt | ?
O=C(O)CN1C(c2ccccc2)=Nc2ccc(Br)cc2C1c1ccccc1 (stereo not drawn) | -5% | -13% | 32% | 4% | -7% | 1%
c1cn(-c2cc(-c3ccc4c(c3)OCO4)ncn2)cn1 | 25µM* | nt | nt | nt | nt | nt
CCOc1ccc(S(=O)(=O)Nc2cccc(C(=O)NCCCn3ccnc3)c2)cc1 | 17% | -11% | 36% | 5% | 0% | nt
Cc1c(Cl)cccc1NC(=O)Cc1cccs1 | -6% | -7% | 21% | -1% | 0% | 19%
CC(C)Cc1nn2c(=O)cc(COC(=O)c3ccc(NC(=O)C4CCCCC4)cc3)nc2s1 | 0%[60.1 µM] | 4% | -3% | nt | nt | 17%
SMILES | Pol kappa inh | POLH inh | Pol iota inh | WRN inhibitor | L3MBTL1 block | POLB inh
CC(C)[C@H](NC(=O)C1CCC(CNC(=O)[C@@H]2CCCN2C(=O)OC(C)(C)C)CC1)C(=O)O (stereo partly drawn) | 4% | -23% | -4% | 0% | nt | -1%
Cc1cc(=O)oc(C)c1C(=O)NNC(=O)C1(C)CC1Br (stereo not drawn) | -10% | -4% | 3%[58.9 µM] | -2% | 5% | -4%
COc1ccc(/C=N/NC(=O)c2[nH]nc3c2CCc2ccccc2-3)cc1OC | ? | ? | -52% | -15% | 10% | 11µM*
COc1ccc(/C=C/C(=O)OCC(=O)Nc2cc(S(=O)(=O)N(C)C)ccc2Cl)cc1 | 0% | -21% | 23% | -5% | -2% | -12%
COCCCn1c(SCC(=O)OC2CCCCC2)nnc1-c1cccs1 | -20% | -12% | 100µM* | -9% | 6% | 3%
CC(=O)C1=C(c2ccc(Br)cc2)C(=O)c2ccccc2C1=O | ? | -5% | 3.5µM* | ? | -11% | 19%
O=C(c1ccc(NS(=O)(=O)c2ccccc2)cc1)N1CCCCCC1 | -6% | 3% | 35% | -18% | nt | 4%
Cc1ccc2cc3c(N)c(C(=O)Nc4c(C)[nH]c(=O)[nH]c4=O)sc3nc2c1 | -28% | ? | ? | -30%[57.1 µM] | -3% | ?
Cc1ccc(NC(=O)/C=C/c2cccc([N+](=O)[O-])c2)nc1 | -9% | -24% | 96% | 2% | 0% | 24%
O=C(O)c1cc(N/N=C/c2ccc(-c3ccccc3)cc2)ccc1Cl | -2% | ? | -6% | -21% | nt | 89µM*
COC(=O)C1=C(O)/C(=C\c2ccc(CNC(=O)C(=O)Nc3ccc(C)cc3)o2)N=C1C | -43% | ? | ? | ? | 7.9µM* | ?
COc1ccc(C(=O)Nc2c3c(nn2C(C)(C)C)CS(=O)(=O)C3)cc1OC | -3% | -13% | 140% | 4% | nt | 21%
CC1CC(C)CN(C(=O)COC(=O)c2ccc([N+](=O)[O-])o2)C1 (stereo not drawn) | -23% | 89µM* | ? | 0% | -10% | nt
COC(=O)c1ccc2c(c1)N(Cc1cc(C)ccc1C)C(=O)c1ccccc1S2(=O)=O | -4%[60.1 µM] | -19% | 6% | nt | nt | -2%
Cc1cc(C)c2nc(-c3ccccn3)cc(C(=O)NCc3ccco3)c2c1 | ? | ? | ? | ? | nt | 40µM*
O=C(O)c1cccc(N2C(=O)c3ccc(Oc4ccc(Cl)cc4)cc3C2=O)c1 | -26% | 0% | 56% | -8% | -10% | 89µM*
CS(=O)(=O)N(CC(=O)Nc1ccccc1)Cc1ccc(Cl)cc1 | -14% | -3% | 11% | -1% | nt | -11%
O=c1c(-c2cccs2)nc2cnc(N3CCNCC3)nc2n1Cc1cccs1 | 32µM* | nt | nt | nt | nt | nt
O=C1Nc2ccc(I)cc2C1=Cc1cc(Br)c(O)c(Br)c1 | ? | nt | 45µM* | nt | nt | nt
